Reference: the supplement of paper PMC11417369
± gives the standard deviation of the averaged measurements. Whole data set: some 25,000 sequences, median “ln(normalized median fluorescence intensity)” near 10, cut for the highest 2% near 12. The entries come from a sample that favours the highest values as a whole.

These sequences were tested on PfAP2-G AP2 domain (GST-tagged) (assay: gcPBM binding intensity (ln(normalized median fluorescence intensity)); higher = stronger DNA binding).
Summary of the method: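 Probes on an Agilent 4 × 180k array were primer-extended, double-stranded and 36 bp long, taken from intergenic genomic regions, with negative controls added. GST-tagged P. falciparum DNA-binding domains from E. coli, about 25 μg on average, were applied to the array for 1 h in 1× PBS containing 1% milk, 0.2 mg/ml BSA, 0.5% salmon testes DNA and 0.03% Triton X-100. Binding intensity, obtained after Alexa488 anti-GST antibody detection and a 488 nm scan, is the highest Masliner-normalised natural-log median intensity across replicate spots of either probe orientation.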

| Sequence | gcPBM binding intensity (ln) |
| --- | --- |
| TTTTGGATACTTCATTTGTCCTGTTTTTTTTTTTTA [CACACA_negctrl_site399] | 10.7 ± 0.37 |
| ACCTTTATTGTATGAACACACATAAGCTGATACATC [CACACA_site4028] | 10.2 ± 0.11 |
| TATGTATAAAAATAATGTACAAAATATATTATATGT [XGTACX_site2794] | 10.9 ± 0.4 |
| TACTTTTCATCTTCTTAACACACAAAAAAAAAAAAA [CACACA_site9290] | 10.1 ± 0.52 |
| TTTTTTTTTTTTTTGTGTACATATAATGCACATTAT [XGTACX_site6505] | 11.4 ± 1 |
| TATTCCCCCCAACACACACACACACCGACATACCAC [CACACA_site8723] | 11.8 ± 1.1 |
| AAAAAAAATTTTATCTGTACACATTTTTTTCTTTTT [XGTACX_site4229] | 11.6 ± 0.74 |
| ATATGGAATAATACGCGTACACACATATATATATTA [XGTACX_site307] | 11.7 ± 1 |
| TTTATATTTAAAAGGATGCACTACAAATTCTAAATA | 10.3 ± 0.3 |
| ATTTTTTTTTCTTGTACACACTATTTTATAATTTTA [CACACA_site6102] | 11.6 ± 0.93 |
| TTCTTATTTTATATTTCACACATTTTTACTATACTT [CACACA_site5817] | 10.08 ± 0.071 |
| TTATAAAATTACTTGGTGCATTAGAATATTTCAATA | 10.1 ± 0.3 |
| GTTATTAAAAACGGGTGTACACATATATAAATATAT [XGTACX_site1234] | 11.6 ± 0.86 |
| TTAATTAAATATTATACACACAAAAAAATAATTTTA [CACACA_site96] | 10 ± 0.16 |
| TTTTTTAACCTTTTATGTACACAATATTTAACATTT [XGTACX_site1170] | 11.6 ± 0.95 |
| AAAAAAAAAAGGTGTACATGCAAAATAAATTCTTAA [TGCATGCA_site556] | 11.6 ± 1.1 |
| GAATGGACGTTAGGGGGTACGTATAAAATTTATCAA [XGTACX_site683] | 11.7 ± 0.81 |
| AAATTTATATATAGTTGTACAAAAATATGTTTCGTA [XGTACX_site4801] | 11.2 ± 0.57 |
| TTCTTTTTAAATATACTAATTATGTATAAAACAGAA [GTGCAC_negctrl_site131] | 9.94 ± 0.23 |
| TTATGTACAATTTCTTCTTTCTTTTTTCCTAAAGAC [CACACA_negctrl_site1193] | 11.1 ± 0.57 |
| AATAAATAAAGAAGTACACACATATATATATATATA [CACACA_site4314] | 11.7 ± 1.1 |
| AATTTCCTTTTTTAAAGTACACAAAAGTTCACTTTG [XGTACX_site4460] | 11.6 ± 0.98 |
| CATATACACGAACACACACACATATATATATATATA [CACACA_site4437] | 10.5 ± 0.68 |
| AACACAAGAACAGAACGTACACACACATATATATAT [XGTACX_site7347] | 11.3 ± 0.61 |
| TATTACCCATATTATACACACATATATTATATATAT [CACACA_site1567] | 10.3 ± 0.2 |
| CTTTAAAACCGGTACTGTACACATAGTATTATTATC [XGTACX_site2602] | 11.6 ± 0.8 |
| TTGTAGATATTTATATGTACGAATTTATAAATATAG [XGTACX_site3611] | 11.1 ± 0.76 |
| TAAAAAAAATACAAAAGTACACAAAATTATACGTTA [XGTACX_site4656] | 11.5 ± 0.96 |
